# Source: PubChem BioAssay (NCATS)
# Records with an inconclusive call do not appear. Entries that show only a call come without a potency. The source made the active and inactive calls. Calls follow the shape of the dose curve; as a rule, active = well fitted inhibition curve with a large enough effect; inconclusive = small, poorly fitted or top-dose-only effect; inactive = flat fitted curve, though single readings scatter.
# Experiments:
# Assay in all cases: qHTS profiling for inhibitors of Plasmodium falciparum proliferation (AID 504749); also: nearly all actives have a fitted effect of over 60% in size
# Details in all cases: P. falciparum in erythrocytes, SYBR Green DNA, 72 h; series mostly up to 28.7 µM
# DIV14 = test system: DIV14
# Procedure, shortened: (§1)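 Parasite proliferation within erythrocytes, 72 h exposure. Endpoint: SYBR Green I fluorescence after overnight lysis at room temperature. Controls: 0.29 uM artemisinin, DMSO.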
# DIV17 = test system: DIV17
# Procedure, shortened: as §1
# DIV30 = test system: DIV30
# Procedure, shortened: as §1
# Dd2 = test system: Dd2
# Procedure, shortened: as §1
# ECU = test system: ECU
# Procedure, shortened: as §1
# FAB9 = test system: FAB9
# Procedure, shortened: as §1
# GB4 = test system: GB4
# Procedure, shortened: as §1
# HB3 = test system: HB3
# Procedure, shortened: as §1
# ICS = test system: ICS
# Procedure, shortened: as §1
# JCK = test system: JCK
# Procedure, shortened: as §1
# N140 = test system: N140
# Procedure, shortened: as §1
# P93_24 = test system: P93_24
# Procedure, shortened: as §1
# P94_40 = test system: P94_40
# Procedure, shortened: as §1
# PAD = test system: PAD
# Procedure, shortened: as §1
# PC15 = test system: PC15
# Procedure, shortened: as §1
# PC26 = test system: PC26
# Procedure, shortened: as §1
# PC49 = test system: PC49
# Procedure, shortened: as §1
# SC27B = test system: SC27B
# Procedure, shortened: as §1
# TAB109 = test system: TAB109
# Procedure, shortened: as §1
# TAB113 = test system: TAB113
# Procedure, shortened: as §1
# Potency is read from the fitted curve at half-maximal effect.
Compound,Potency (DIV14),Potency (DIV17),Potency (DIV30),Potency (Dd2),Potency (ECU),Potency (FAB9),Potency (GB4),Potency (HB3),Potency (ICS),Potency (JCK),Potency (N140),Potency (P93_24),Potency (P94_40),Potency (PAD),Potency (PC15),Potency (PC26),Potency (PC49),Potency (SC27B),Potency (TAB109),Potency (TAB113)
COc1ccccc1N1CCNCC1,inactive,inactive,inactive,inactive,inactive,inactive,inactive,inactive,inactive,inactive,inactive,inactive,inactive,inactive,inactive,inactive,inactive,inactive,inactive,inactive
Oc1ccc(Cl)cc1Cc1ccccc1,7.57 µM (active),7.57 µM (active),10.7 µM (active),10 µM (active),11.2 µM (active),inactive,8.49 µM (active),12.6 µM (active),2 µM (active),,7.94 µM (active),,12.6 µM (active),11.2 µM (active),,15.1 µM (active),,10 µM (active),,
Nc1ccncc1,inactive,inactive,inactive,inactive,inactive,inactive,inactive,inactive,inactive,inactive,inactive,inactive,inactive,inactive,inactive,,inactive,inactive,inactive,inactive
O=C(NC(O)C(Cl)(Cl)Cl)NC(O)C(Cl)(Cl)Cl (centres undefined),inactive,inactive,inactive,inactive,inactive,inactive,inactive,inactive,inactive,inactive,inactive,inactive,inactive,inactive,inactive,inactive,inactive,inactive,inactive,inactive
CN1C[C@H](CNC(=O)OCc2ccccc2)C[C@@H]2c3cccc4c3c(cn4C)C[C@H]21,8.49 µM (active),15.1 µM (active),15.1 µM (active),7.94 µM (active),11.2 µM (active),inactive,8.49 µM (active),,7.08 µM (active),inactive,12.6 µM (active),5.01 µM (active),6.31 µM (active),,,13.5 µM (active),inactive,,5.62 µM (active),12.6 µM (active)
NP(N)(=O)NC(=O)c1ccc(F)cc1,inactive,inactive,inactive,inactive,inactive,inactive,inactive,inactive,inactive,inactive,inactive,inactive,inactive,inactive,inactive,inactive,inactive,inactive,inactive,inactive
CN1C(=S)CN=C(c2ccccc2)c2cc(Cl)ccc21,inactive,inactive,inactive,inactive,inactive,inactive,inactive,inactive,inactive,inactive,inactive,inactive,inactive,inactive,inactive,inactive,inactive,inactive,inactive,inactive
Cc1ccc(-c2nc3ccc(C)cn3c2CC(=O)N(C)C)cc1,inactive,inactive,inactive,inactive,inactive,inactive,inactive,inactive,inactive,inactive,inactive,,inactive,inactive,inactive,,inactive,inactive,inactive,inactive
NCC1(CC(=O)O)CCCCC1,inactive,inactive,inactive,inactive,inactive,inactive,inactive,inactive,inactive,inactive,inactive,inactive,inactive,inactive,inactive,inactive,inactive,inactive,inactive,inactive
CC(C)(N)Cc1ccc(Cl)cc1,,inactive,inactive,,inactive,inactive,8.49 µM (active),inactive,inactive,,,inactive,inactive,inactive,inactive,,inactive,inactive,inactive,inactive
CCC(COC(=O)c1cc(OC)c(OC)c(OC)c1)(c1ccccc1)N(C)C (centres undefined),inactive,inactive,inactive,inactive,inactive,inactive,,inactive,inactive,inactive,inactive,inactive,,inactive,inactive,inactive,inactive,inactive,inactive,inactive
c1ccc(C2CC2)c(OCC2=NCCN2)c1,,,inactive,,inactive,inactive,,inactive,inactive,inactive,inactive,inactive,inactive,inactive,inactive,inactive,inactive,inactive,inactive,inactive
N#CC(C#N)=Cc1ccc(O)c(O)c1,inactive,,inactive,inactive,inactive,inactive,,inactive,inactive,inactive,inactive,inactive,inactive,inactive,inactive,inactive,inactive,inactive,,
CCCN1CCC[C@@H]2Cc3[nH]ncc3C[C@H]21,inactive,inactive,inactive,,,,inactive,,,,,,,,,inactive,,,,
C[C@]12C/C(=C/O)C(=O)C[C@@H]1CC[C@@H]1[C@@H]2CC[C@@]2(C)[C@H]1CC[C@]2(C)O,,,inactive,inactive,inactive,inactive,inactive,inactive,,inactive,inactive,inactive,inactive,,inactive,inactive,inactive,inactive,inactive,inactive
CCOC(=O)C1(c2ccccc2)CCN(CCC(C#N)(c2ccccc2)c2ccccc2)CC1,4.78 µM (active),6.75 µM (active),6.75 µM (active),8.91 µM (active),3.98 µM (active),,3.38 µM (active),5.01 µM (active),2.24 µM (active),,3.55 µM (active),3.55 µM (active),3.16 µM (active),2.51 µM (active),12.6 µM (active),6.75 µM (active),,2.82 µM (active),3.16 µM (active),2.24 µM (active)

Compound,Potency (DIV14),Potency (DIV17),Potency (DIV30),Potency (Dd2),Potency (ECU),Potency (FAB9),Potency (GB4),Potency (HB3),Potency (ICS),Potency (JCK),Potency (N140),Potency (P93_24),Potency (P94_40),Potency (PAD),Potency (PC15),Potency (PC26),Potency (PC49),Potency (SC27B),Potency (TAB109),Potency (TAB113)
CC(C)NCC(O)c1ccccc1Cl (centres undefined),6.75 µM (active),6.75 µM (active),,11.2 µM (active),7.94 µM (active),inactive,8.49 µM (active),,4.47 µM (active),,7.08 µM (active),12.6 µM (active),3.98 µM (active),7.94 µM (active),11.2 µM (active),,,10 µM (active),4.47 µM (active),12.6 µM (active)
CCN(C(C)=O)c1cccc(-c2ccnc3c(C#N)cnn23)c1,,inactive,inactive,inactive,inactive,inactive,inactive,inactive,inactive,inactive,inactive,inactive,inactive,inactive,inactive,inactive,inactive,inactive,inactive,inactive
Clc1cccc(N2CCNCC2)c1,,,inactive,,inactive,inactive,,inactive,inactive,inactive,inactive,inactive,inactive,inactive,inactive,inactive,inactive,inactive,,inactive
CC(CCc1ccccc1)NC(C)C(O)c1ccc(O)cc1 (centres undefined),9.53 µM (active),,,11.2 µM (active),inactive,inactive,,inactive,inactive,inactive,,,,inactive,,,inactive,inactive,,inactive
CC(C)=CC1C(C(=O)OCc2cccc(Oc3ccccc3)c2)C1(C)C (centres undefined),inactive,inactive,,,inactive,inactive,inactive,inactive,,inactive,inactive,inactive,inactive,inactive,inactive,inactive,inactive,inactive,inactive,inactive
O=c1[nH]c2ccccc2n1CCCN1CCC(n2c(=O)[nH]c3cc(Cl)ccc32)CC1,5.36 µM (active),8.49 µM (active),7.57 µM (active),,7.94 µM (active),inactive,,10 µM (active),2.24 µM (active),,6.31 µM (active),5.01 µM (active),11.2 µM (active),4.47 µM (active),7.94 µM (active),6.75 µM (active),inactive,,5.01 µM (active),
CC(C)(C)CC(C)(C)c1ccc(O)cc1,,,inactive,,,inactive,,,,inactive,inactive,inactive,,inactive,inactive,inactive,,inactive,inactive,inactive
NCC(O)c1ccc(O)cc1 (centres undefined),,inactive,inactive,inactive,inactive,inactive,inactive,inactive,inactive,inactive,inactive,inactive,inactive,inactive,inactive,inactive,inactive,inactive,inactive,inactive
COc1ccc(C(=O)c2c(C)n(CCN3CCOCC3)c3ccccc23)cc1,,,inactive,inactive,inactive,inactive,,inactive,,inactive,inactive,inactive,,inactive,inactive,,inactive,inactive,inactive,inactive
O=[N+]([O-])c1cc([As](=O)(O)O)ccc1O,,,5.73 µM (active),3.55 µM (active),3.16 µM (active),3.55 µM (active),4.55 µM (active),3.16 µM (active),3.16 µM (active),,3.55 µM (active),,,,,,,3.55 µM (active),3.16 µM (active),3.16 µM (active)
O=C(O)c1ccc2[nH]cc(CCCCN3CC=C(c4ccccc4)CC3)c2c1,,inactive,inactive,inactive,inactive,inactive,inactive,inactive,inactive,inactive,inactive,inactive,inactive,inactive,inactive,inactive,inactive,inactive,inactive,inactive
CC(C)(C)NCC(O)c1cc(Cl)c(N)c(Cl)c1 (centres undefined),12 µM (active),8.49 µM (active),,12.6 µM (active),,inactive,7.57 µM (active),inactive,11.2 µM (active),,8.91 µM (active),,7.94 µM (active),7.94 µM (active),,,,,,
Cc1cccc(C)c1NC1=NCCCS1,,,,12.6 µM (active),inactive,inactive,8.49 µM (active),inactive,12.6 µM (active),inactive,,,,,inactive,,,inactive,,inactive
C#CCOC(C(=O)OCCN(C)C)(c1ccccc1)c1ccccc1,inactive,,inactive,,,inactive,inactive,inactive,,inactive,inactive,,inactive,inactive,inactive,inactive,inactive,inactive,,inactive
Cc1ccc(S(=O)(=O)N[C@@H](CCCCN)C(=O)CCl)cc1,,,inactive,,,inactive,,,12.6 µM (active),,,10 µM (active),11.2 µM (active),12.6 µM (active),inactive,inactive,,,11.2 µM (active),
C=C(C)[C@H]1Cc2c(ccc3c2O[C@@H]2COc4cc(OC)c(OC)cc4[C@@H]2C3=O)O1,,,,inactive,inactive,inactive,,inactive,11.2 µM (active),inactive,inactive,inactive,,inactive,inactive,inactive,inactive,inactive,inactive,inactive
